Source: PubChem BioAssay (NMMLSC)
Compounds with a hit are over-represented: about 1.8% of the library has one in this group of screens.
Exocytosis inh = LAMP-1 surface exposure blockers, TALL-104 cells – cell-based, flow cytometry, MLPCN library, primary screen; inhibition, % at 10 µM; 0.66% of 360,000 active; TALL-104 LAMP-1 surface exposure; cells stimulated with thapsigargin and PMA;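 active = inhibition above about 55%, limit read from the data; inconclusive = no clear call, values can overlap the other calls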
Myeloid diff 2 = induction of myeloid progenitor differentiation, primary screen, cell-based, flow cytometry, MLPCN library | calls only at 10 µM | 1% of 360,000 active | ER-HoxA9 myeloid progenitors, lysozyme-GFP differentiation;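 active = normalized GFP-positive differentiation at or above the plate's own cutoff, the solvent-only control mean plus 3 SD; inconclusive = no clear call, values can overlap the other calls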;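 note: cells exposed to compound for four days before flow analysis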
ABCB6 inh 2 = ABCB6 transporter inhibitors, primary screen, K562-ABCB6 cells, flow cytometry, MLPCN library | K562-ABCB6 porphyrin accumulation, 1 h; active compounds read low | fluorescence ratio to DMSO, % at 10 µM | 0.19% of 360,000 active | AID 602162, 2011 | ATP-binding cassette sub-family B member 6 (Homo sapiens), Q9NP58;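 active = fluorescence ratio to DMSO below 75%, the collection mean minus 3 SD; inconclusive = too few cells collected in the well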;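 note: signal is porphyrin accumulated inside mitochondria; 100% equals median channel fluorescence of DMSO control wells; lower ratio means ABCB6 inhibition with less porphyrin fluorescence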
Exocytosis CP01 = inhibitors of lytic granule exocytosis, confirmation, TALL-104 cells, flow cytometry, Cherry Pick01; shares compounds with Exocytosis inh; LAMP-1 externalization; stimulated with PMA plus thapsigargin; inhibition, % at 10 µM; 11% of 1,500 active; AID 651954, 2012; in the data active = inhibition above about 60%;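 note: 0% = stimulated vehicle wells and 100% = unstimulated wells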
The depositor's hits bear a star; i = inactive; ? = inconclusive; · = no result given; + = active, no number.

SMILES	Exocytosis inh	Myeloid diff 2	ABCB6 inh 2	Exocytosis CP01
Cc1cc(/C=c2\sc3nc4ccccc4n3c2=O)c(C)n1-c1ccc(C(=O)O)cc1	8	i	103	·
CCC1(C)CC2(CCCN(CCC(O)(c3ccccc3)c3ccccc3)C2)CCO1 (stereo unspecified)	58*	i	97	-11
CCOC(=O)Cc1csc(-n2sc3ccccc3c2=O)n1	78*	i	103	36
O=C(CSc1nc2ccccc2n1CC(=O)N1CCOCC1)N1CCCC1	2	i	75	·
CC1(C)OC(=O)C(=CNc2ccc(F)cc2)C(=O)O1	0	i	94	·
O=C(Nc1cccc(Cl)c1N1CCCC1)c1ccco1	74*	i	99	-14
CC1CCCCC1NC(=O)CN1CCN(S(=O)(=O)c2ccc(Br)s2)CC1 (stereo unspecified)	-2	i	95	·
c1ccc2sc(NC3=NCN(C4CCCCC4)CN3)nc2c1	-2	i	95	·
O=[N+]([O-])c1ccc(-c2nc3ccc([N+](=O)[O-])cc3[nH]2)cc1	-1	i	94	·
COc1ccccc1[C@H]1C(c2ccccc2)=NN(c2ccccc2)[C@@H]1CO	2	i	99	·
N#Cc1ccc(CSc2ccccn2)c(Cl)c1	81*	i	97	-4
Clc1ccc(-c2noc3c2-c2nc(Cc4cccc5ccccc45)sc2CC3)cc1	74*	i	95	-13
COc1ccc(C2C3C(C)=NN=C3CC(C)(O)C2C(C)=O)cc1 (stereo unspecified)	-2	i	96	·
COc1cc(C2C(C#N)=C(C)NC(C)=C2C#N)cc(OC)c1OC	7	i	110	·
COc1ccc(C(O)(CCN2CCCCC2)C2CCCCC2)cc1 (stereo unspecified)	75*	i	100	-12
OCCC1CN(CCCc2ccccc2)CCN1CCc1ccccc1 (stereo unspecified)	61*	i	102	-4
CC(=O)c1c(C)[nH]c(C(=O)NNC(=O)COc2ccc(Cl)cc2C)c1C	-7	i	97	·
Oc1ccccc1CN1CCCC(N2CCN(c3cccc(C(F)(F)F)c3)CC2)C1 (stereo unspecified)	68*	i	100	-11
CC1CCCCN1C(=O)Nc1cccc(C(F)(F)F)c1 (stereo unspecified)	-3	i	95	·
O=[N+]([O-])c1cccc(-c2ccc(C(=S)N3CCOCC3)o2)c1	?	i	98	·
O=C(CCNC(=O)c1ccccc1Cl)Nc1ccc2c(c1)OCCO2	-7	i	97	·
O=C(O)c1ccc(S(=O)(=O)NCc2cccnc2)cc1	2	i	100	·
COc1ccc(Cl)cc1NC(=O)CCN1C(=O)C2C3CCC(C3)C2C1=O (stereo unspecified)	-2	i	93	·
O=C(Nc1ccccc1Cl)c1ccccc1	0	i	94	·
N#CCC(=O)Nc1ccc(C(=O)NCc2ccccn2)cc1	2	i	98	·
SMILES	Exocytosis inh	Myeloid diff 2	ABCB6 inh 2	Exocytosis CP01
Cc1c(C(=O)Nc2ccccc2)cn2c(nc3ccccc32)c1C#N	4	i	92	·
COc1ccc(CCC(=O)Nc2cc(S(=O)(=O)N3CCCCC3)ccc2N(C)C)cc1	3	i	100	·
COC(=O)c1ccccc1S(=O)(=O)N1CCC(C(=O)OC(C)C(=O)N(C)Cc2ccccc2)CC1 (stereo unspecified)	4	i	101	·
CC(C)NC(=O)c1ccccc1NS(=O)(=O)c1ccc(Br)s1	59*	i	99	-13
CC1CCCCC1NC(=O)COC(=O)COc1ccccc1F (stereo unspecified)	-5	i	99	·
CCOC(=O)C1=CN(Cc2cccc(F)c2)S(=O)(=O)N(CC)C1c1ccc(C(F)(F)F)cc1 (stereo unspecified)	6	i	96	·
Cc1cccc(S(=O)(=O)Nc2ccc(S(=O)(=O)Nc3nccs3)cc2)c1	61*	i	91	-16
O=Cc1ccc(-c2cccc(C(=O)O)c2)o1	-6	i	97	·
O=S1(=O)CCOCCCN1Cc1ccccc1	7	i	96	·
COC(=O)C(Cc1c[nH]c2ccccc12)NC(=O)c1cccs1 (stereo unspecified)	-1	i	99	·
